A selection: hits, their analogues and other compounds. The true share with any hit is near 21%.
Shiga inhibitor: A qHTS for Small Molecule Inhibitors of Shiga Toxin. hit rate 9.2% among 290,000. Vero cells, Shiga toxin protein synthesis inhibition reporter. AID 2315, 2010. inhibition, % at 38.7 µM; in the data active means inhibition mostly above about 28%, no sharp cut-off; inactive means mostly below about 43%; further: 0% is about no effect
NS1 inh: qHTS Assay for Inhibitors of Influenza NS1 Protein Function | Potency, µM (top dose mostly 46.1 µM), without a hit: at the top dose activity, positive = more growth | hit rate 0.4% among 270,000; calls by dose curve; further: potency means the concentration at half of the fitted maximal effect; actives are rising curves; nearly all actives have a fitted effect of over 50% in size
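Compounds were scored for reversing the slow growth caused by influenza A NS1 in S. cerevisiae, measured by optical density at 600 nm. Assay medium contained 2% galactose at pH 6.0; NS1-free yeast of the same strain were the positive control.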
Pf growth 96h: Primary qHTS for delayed death inhibitors of the malarial parasite plastid, 96 hour incubation; Potency, µM (series often up to 28.7 µM), for inactives: at the top dose activity change, negative = inhibition, actives largely listed as inhibitors; P. falciparum luciferase reporter growth, 96 h; hit rate 6.9% among 320,000; further: potency means the concentration at half of the fitted maximal effect; on the % scale 0 is the no-effect control and ±100 the full control effect
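Erythrocytes infected with luciferase-expressing P. falciparum were dispensed at 2% hematocrit and 0.05% parasitemia (final), then incubated with compounds 96 hours at 37 C in 5% CO2. Luminescence after detection reagent addition reported growth.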
CHX counter: Cycloheximide Counterscreen for Small Molecule Inhibitors of Shiga Toxin; cell reporter, cycloheximide protein synthesis inhibition counterscreen; hit rate 12% among 300,000; AID 2314, 2010; max response, %; in the data active means max response mostly above about 13%, no sharp cut-off; inactive means mostly below about 14%; further: read at 38.3 µM for the half of the compounds with a filed dose; 0% is about no effect
Pf growth 48h: Primary qHTS for delayed death inhibitors of the malarial parasite plastid, 48 hour incubation; P. falciparum luciferase growth in erythrocytes, 48 h; Potency, µM (doses to about 28.7 µM), without a hit: at the top dose activity change, negative = inhibition, most hits filed as inhibitors; hit rate 5.9% among 310,000; AID 504832, 2011; further: potency means the concentration at half of the fitted maximal effect; on the % scale 0 is the no-effect control and ±100 the full control effect
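Firefly luciferase activity from engineered P. falciparum reports growth; inhibitors lower the luminescent signal. Cultures contained 2% hematocrit erythrocytes at 0.1% final parasitemia.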
Sm TGR block: qHTS Assay for the Inhibitors of Schistosoma Mansoni Peroxiredoxins; Potency, µM (doses to about 114 µM), for the others: top-dose activity change, negative = inhibition, most hits filed as inhibitors; AID 485364, 2010; hit rate 3% among 360,000; purified TGR, DTNB reduction, TNB absorbance 405 nm; Schistosoma mansoni thioredoxin glutathione reductase (TGR), Q962Y6; further: potency means the concentration at half of the fitted maximal effect; on the % scale 0 is the no-effect control and ±100 the full control effect; nearly all actives have a fitted effect of over 60% in size
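Kinetic colorimetric format: TGR-catalysed, NADPH-driven DTNB reduction monitored via TNB absorbance. Enzyme dispensed at 20 nM; compound exposure 15 min at room temperature before reaction start.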
* = called active by the depositor; ? = inconclusive; . = no result shown; + = active, no number. Unless noted, the call rests on the fitted dose curve; in most records, active means well fitted curve in the direction sought with a large enough effect; inconclusive means small, poorly fitted or top-dose-only effect, or another doubt; inactive means no such curve, though single readings can be large; an effect the other way counts as inactive or inconclusive.

SMILES	Shiga inhibitor	NS1 inh	Pf growth 96h	CHX counter	Pf growth 48h	Sm TGR block
Oc1ccc(/C=C/c2nc(-c3ccccc3O)n(-c3ccccc3)n2)cc1	-33.6	-0.1%	52.5%	0.2	?	-17.0%
c1ccc(-c2ccc(CN3CCSCC3)cc2)cc1	77.3*	-16.5%	13.1µM*	24.6*	262.2%	-2.7%
Oc1ccccc1/C=N/NP(=S)(c1ccccc1)c1ccccc1	23.3	.	?	14.2	?	3.4%
Cc1cccc(NC(=O)CSc2nc3ccccc3nc2N2CCCCC2)c1	2.7	0.4%	?	-3.6	13.1µM*	-18.1%
O=C(CC1C(=O)N(c2ccccc2)C(=O)N1Cc1ccco1)Nc1ccccc1 (centres undefined)	30.0	-0.8%	14.7µM*	-3.1	13.4%	?
O=C(Nc1ccccc1N1CCN(c2ccccc2)CC1)c1ccccc1	26.4	.	?	26.0	-5.1%	0.0%
COc1ccc(Cc2nnc(NC(=O)C3CC(=O)N(c4ccccc4)C3)s2)cc1OC (centres undefined)	2.1	-7.5%	2.94µM*	-4.4	0.0%	4.6%
O=C(Nc1cc(-c2ccccc2)[nH]n1)c1ccccc1	78.7*	-48.4%	22.6%	33.7*	60.8%	-0.2%
Cc1nc2ccc(NC(=O)c3ccco3)cc2s1	103.5*	-33.2%	100.8%	33.8*	26.9%	1.6%
Cc1cccc(C(=O)Nc2cccc(C(=O)NC3CCCC3)c2)c1	26.9	-10.9%	?	15.8	89.1%	1.0%
OC(CNCc1cccc(Cl)c1)c1ccccc1 (centres undefined)	-5.0	-0.2%	8.4%	4.9	2.08µM*	3.1%
CCCCOc1ccc(CCN)cc1Cl	19.9	5.1%	30.6%	33.7*	4.6%	-1.9%
O=C(Nc1ccccc1)Nc1nc(-c2ccc(F)c(F)c2)cs1	5.8	-0.4%	13.1µM*	6.1	11.7µM*	2.3%
OC(CNCCc1ccccc1)COc1ccc(OCC(O)CNCCc2ccccc2)cc1 (centres undefined)	-11.3	-3.6%	3.7µM*	-2.3	1.65µM*	3.2%
COc1ccc(N2CC(C)Cn3c2nc2c3c(=O)n(Cc3ccc(C)cc3)c(=O)n2C)c(OC)c1 (centres undefined)	-23.1	.	?	6.1	4.65µM*	6.8%
Cc1ccc(C(=O)NCCSC2CCCCC2)cc1S(=O)(=O)Nc1ccccc1	3.2	13.2%	?	1.1	10.4%	4.0%
CC(=O)c1ccc(N2CCN(C(=O)C3CCCN3S(=O)(=O)c3cccc4nsnc34)CC2)cc1 (centres undefined)	18.7	13.3%	13.1µM*	7.7	?	-2.0%
COc1cccc(C(=O)N2CCC(C(=O)N3CCN(C)CC3)CC2)c1	-7.0	-1.1%	19.4%	-8.5	32.1%	3.3%
C=CCOc1ccccc1CN1CCC(Oc2cc(C(=O)NC3CC3)ccc2OC)CC1	-9.1	-11.3%	-0.3%	-3.0	?	1.9%
COc1ccccc1NC(=O)c1c(Nc2ccccc2C)sc(C(=O)Nc2cccc(Cl)c2)c1N	9.3	?	10.4µM*	-1.4	?	4.2%
O=C(CNC(=O)C12CC3CC(CC(C3)C1)C2)NCc1ccccc1	.	.	2.6%	.	?	5.0%
CNC(=O)c1c(NC(=O)c2ccc(S(=O)(=O)N3CCCC3)cc2)sc2c1CCN(C(C)C)C2	-22.6	?	?	1.1	2.62µM*	0.0%
CC(C)CN(C(=O)CCNC(=O)c1ccccc1Cl)C1CCS(=O)(=O)C1 (centres undefined)	.	.	13.2%	.	28.0%	-5.3%
Cc1ccc(-n2nc(C)c3c2OC(N)=C(C#N)C3c2ccc(F)cc2)cc1 (centres undefined)	26.2	-0.6%	.	-1.1	4.1%	8.5%
CCN(CC(=O)Nc1c(F)cccc1F)C(=O)CNC(=O)c1ccc(C)s1	65.2*	-35.0%	46.5%	51.2*	91.2%	3.0%
O=C1C=C(c2ccc3c(c2)OCO3)C[C@@H](c2ccc3c(c2)OCO3)C1	.	.	34.6%	.	41.5%	-2.5%
CCOC(=O)CNC(=O)c1ccc(OCC(F)(F)F)cc1	82.2*	.	111.2%	27.6*	291.7%	-0.8%

Assay outcomes as filed in PubChem.
